# Results filed as inconclusive are left out. Unmarked numbers belong to inactive results. The call rests on the fitted dose curve; in most records, active means well fitted curve in the direction sought with a large enough effect; inconclusive means small, poorly fitted or top-dose-only effect, or another doubt; inactive means no such curve, though single readings can be large or run the other way.
# Assay: qHTS Assay for Identifying Gametocytocidal Compounds (AID 743244);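 further: actives lower the fluorescent signal which means gametocytes are killed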
# Settings: P. falciparum 3D7 stage III-V gametocytes, alamarBlue, 72 h; max response: stronger effect = lower value
# Summary of the method: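 A resazurin-based viability read-out was applied to mature P. falciparum gametocytes: 72 h compound treatment, then 24 h dye incubation, with falling fluorescence signalling gametocytocidal effect.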
# On the % scale 0 is the no-effect control and ±100 the full control effect.
row,SMILES,max response [%]
1,CCN(CC)C(=O)N1CCN(C)CC1,0.149
2,CC(C)(C)NC(=O)[C@@H]1CN(Cc2cccnc2)CCN1C[C@@H](O)C[C@@H](Cc1ccccc1)C(=O)N[C@H]1c2ccccc2C[C@H]1O,5.54
3,OC[C@@H](O)[C@@H](O[C@@H]1O[C@H](CO)[C@H](O)[C@H](O)[C@H]1O)[C@H](O)[C@@H](O)CO,9.4
